Bioassay records (PubChem)
M1 ag: M1 muscarinic receptor agonism; CHO-M1 cells, Fluo-4 calcium fluorescence, agonist mode; stronger effect = higher value; B-score at 10 µM; 64,000 compounds, 3% hits; AID 626;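 active = fluorescence rise, raw or as B-score row- and column-corrected plate score, outside the 99.7% band of its plate's samples, either direction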
hDAT+cocaine: modulates human dopamine transporter uptake under cocaine. 110,000 compounds, 1.3% hits. B-score at 10 µM. AID 449768. LLC-PK1 hDAT cells, [14C]-dopamine uptake with cocaine IC80; actives deviate in either direction. Q01959;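 active = Z score or B-score, a plate-position-corrected score, falls beyond the plate's 99.7% confidence bounds, in either direction; inactive = both scores lie inside the 99.7% bounds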
Target sequence (Q01959 whole entry, looked up): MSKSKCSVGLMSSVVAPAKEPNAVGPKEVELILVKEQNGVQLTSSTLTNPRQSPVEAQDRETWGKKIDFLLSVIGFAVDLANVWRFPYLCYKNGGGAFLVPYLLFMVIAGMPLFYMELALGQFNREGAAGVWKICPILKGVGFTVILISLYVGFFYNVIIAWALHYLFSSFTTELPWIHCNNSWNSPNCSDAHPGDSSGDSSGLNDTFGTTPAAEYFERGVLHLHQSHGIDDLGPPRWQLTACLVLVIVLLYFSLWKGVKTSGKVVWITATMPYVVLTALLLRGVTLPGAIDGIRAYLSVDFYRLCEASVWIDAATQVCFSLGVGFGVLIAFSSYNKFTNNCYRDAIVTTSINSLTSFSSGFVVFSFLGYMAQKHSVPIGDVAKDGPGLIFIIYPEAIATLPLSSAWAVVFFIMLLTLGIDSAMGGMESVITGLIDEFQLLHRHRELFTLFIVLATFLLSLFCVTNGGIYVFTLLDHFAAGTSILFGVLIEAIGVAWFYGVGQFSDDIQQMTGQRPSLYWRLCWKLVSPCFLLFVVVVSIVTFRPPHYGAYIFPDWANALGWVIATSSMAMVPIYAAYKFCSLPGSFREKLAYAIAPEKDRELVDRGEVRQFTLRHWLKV
FXIIa inh mix: factor XIIa (human) inhibition, mixture screen; P00748; purified FXIIa, fluorogenic substrate, pooled mixtures; inhibition, % at 5 µM; 62,000 compounds, 0.2% hits
FXIa mix inh: blocks human factor XIa in pooled compound mixtures. P03951. purified FXIa, fluorogenic substrate. inhibition, % at 5 µM. 62,000 compounds, 0.19% hits. AID 680;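 note: each value is inhibition by a whole ten-compound pool holding the compound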
M1 antagonist: blocks the rat M1 muscarinic receptor response to acetylcholine; CHO-M1 cells, Fluo-4 calcium, ACh EC80 antagonist mode; stronger effect = lower value; P08482; B-score at 10 µM; 64,000 compounds, 3.4% hits;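 active = calcium fluorescence response, raw or row-and-column corrected B-score, differing from the plate sample mean either way at a set confidence level, mostly lower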
D1 mod: allosterically modulates the human D1 dopamine receptor. HEK293 D1, CRE-luciferase, dopamine EC30 potentiation; actives deviate in either direction. B-score at 10 µM. 58,000 compounds, 5.9% hits. AID 641;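 active = luminescence count or its row- and column-corrected plate score outside the 99.7% band of the plate's sample wells, on either side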
M1 ag confirm: confirmation of rat M1 muscarinic receptor agonists; CHO-M1 cells, Fluo-4 calcium fluorescence, agonist mode; actives lie on both sides; AID 1488; shares compounds with M1 ag; 1,700 compounds, 19% hits; fluorescence change (max-min) at 10 µM;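 active = fluorescence change differs from the solvent-only DMSO control mean at a set confidence level in both duplicate runs; inconclusive = differs from solvent-only control mean in just one of two runs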;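 note: an EC20 dose of acetylcholine follows compound addition during the same imaging run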
M4 agonist ctr: rat M4 muscarinic agonism, M1 counter-screen; 1,700 compounds, 9% hits; shares compounds with M1 ag; CHO M4/Gqi5 cells, Fluo-4 calcium fluorescence, agonist mode; actives lie on both sides; fluorescence change (max-min) at 10 µM;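 active = fluorescence change differing from the plate's solvent-only control wells at 99.7% confidence in both duplicates, whether higher or lower; inconclusive = differs from solvent controls in only one of two duplicates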
Of the large screens only hits and unclear results are named; the others gave an inactive call (follow-up assays come after a bar, where shown); ! = not active in a repeat. Most compounds without a hit are left out; they make up all but 7.4% or so of the library. Cut-off read from the data, not from the text of the source, unless noted: active = inhibition above about 20% (passing the limit was not always enough); inactive = the rest.

Cc1cc(C)n2nc(SCC(=O)N(C)Cc3ccccc3)nc2n1	M1 ag 2.1 (no result: D1 mod) | M1 ag confirm inactive | M4 agonist ctr inconclusive
Cc1cc2cc(CCNC(=O)c3ccc(Br)o3)c(=O)[nH]c2cc1C	M1 ag 3.67 | M1 ag confirm inactive | M4 agonist ctr inactive
O=C(NCC(=O)N(Cc1ccccc1)C(C(=O)NC1CCCC1)c1ccco1)c1ccco1 (stereo not given)	M1 ag 9.4 | M1 ag confirm inactive | M4 agonist ctr inactive
Clc1ccc(OCCN2CCN(c3ncnc4sccc34)CC2)cc1	M1 ag 4.5, M1 antagonist -3.3 | M1 ag confirm inactive | M4 agonist ctr inactive
CCOC(=O)CSc1nnc(CNC(=O)c2ccco2)n1C	none
COc1ccc(-n2c(O)c(/C=N/n3cnnc3)c3ccccc3c2=O)cc1	M1 ag 15 | M1 ag confirm 164 | M4 agonist ctr inactive
CC(C)Cn1c(=O)c(C2=NS(=O)(=O)c3ccccc3N2)c(O)c2ccccc21	none (no result: hDAT+cocaine)
COc1ccccc1N1CCN(C(=O)CSc2ncccc2-c2nc3ccccc3[nH]2)CC1	M1 ag 13 | M1 ag confirm inconclusive | M4 agonist ctr inactive
COC(=O)c1cccc(C(=O)Nc2cnc3ccccc3c2)n1	M1 ag 3.7 | M1 ag confirm inactive | M4 agonist ctr inconclusive
C=CCNc1sc(C(=O)c2ccc(Br)s2)c(N)c1C#N	none (no result: M1 ag, FXIIa inh mix, FXIa mix inh, M1 antagonist, D1 mod)
Cn1c(=O)c2c(SCC(=O)N3CCCc4ccccc43)nc(C3CC3)nc2n(C)c1=O	M1 ag 3.83, M1 antagonist -2.61 | M1 ag confirm -27.8 | M4 agonist ctr inconclusive
N#Cc1ccccc1CSc1nc(N2CCCCC2)nc(N2CCCCC2)n1	M1 ag 7.4 | M1 ag confirm inactive | M4 agonist ctr inactive
O=C(CN(Cc1ccco1)C(=O)CNS(=O)(=O)c1ccc(F)cc1)NCCc1ccccc1	M1 ag 2.48 | M1 ag confirm inconclusive | M4 agonist ctr inconclusive
CCOc1ccc(CC(=O)NCc2cn3c(C)csc3n2)cc1	M1 ag 3.41 | M1 ag confirm inconclusive | M4 agonist ctr inconclusive
N=c1c(C(=O)NCc2ccccc2)cc2c(=O)n3ccccc3nc2n1CCCN1CCOCC1	none (no result: hDAT+cocaine)
Cc1nnc(C)n1/N=C/c1cc(Br)ccc1O	M1 ag 8.22 | M1 ag confirm inactive | M4 agonist ctr inactive
Cc1cc(C)n2nc3nc(N4CCCCC4)nc(-c4ccco4)c3c2n1	none
CC(=Nc1ccc(O)cc1)c1sc2ccccc2c1O	M1 ag 36 | M1 ag confirm inactive | M4 agonist ctr inactive
Cc1ccc(-c2noc(CCC(=O)NCCCN3CCN(c4ccc(F)cc4)CC3)n2)cc1	M1 ag 5.3, M1 antagonist -2.6, D1 mod -5 | M1 ag confirm inactive | M4 agonist ctr inactive
Cc1ccc(C)c(N2CCN(C(=O)CCCOc3cc(=O)n(C)c4ccccc34)CC2)c1	M1 ag 5.9 | M1 ag confirm inactive | M4 agonist ctr inactive
CCCSc1nnc(NC(=O)Nc2ccc(F)cc2)s1	M1 ag 3.4 (no result: D1 mod) | M1 ag confirm inactive | M4 agonist ctr inactive
O=C1c2ccccc2C(=O)N1CCCP(=O)(O)CCc1ccccc1	none
COc1ccc(-n2c(Cc3cc(=O)[nH]c(=O)[nH]3)nnc2SCC(=O)N2CCCC2)cc1	M1 ag 3.5 | M1 ag confirm inactive | M4 agonist ctr inactive
COc1ccc(-c2noc(CCC(=O)NCCN3CCN(c4ccccc4F)CC3)n2)cc1	M1 ag 5, D1 mod -2.8 | M1 ag confirm inactive | M4 agonist ctr inactive
O=C(CCn1nnc2ccccc2c1=O)NCC1CCC(C(=O)O)CC1 (stereo not given)	none
CC(NC(=O)NC1CCCCC1)C(c1cccs1)N1CCN(C)CC1 (stereo not given)	none
CCC(C)NC(=O)C1c2cc(OC)c(OC)cc2C(=O)N(C)C1c1ccc(OC)cc1 (stereo not given)	none
Cc1cc(C(=O)O)c(=O)[nH]c1C	none
C#CC1(O)CC(C)N(C)C(C)C1 (stereo not given)	M1 ag 2.4 | M1 ag confirm inactive | M4 agonist ctr inactive
Cc1ccc(C)c2[nH]c(=O)c(CCNC(=O)c3ccc(Br)o3)cc12	none
CCn1c(/C(C#N)=C(\O)CCc2ccccc2)nc2ccccc21	none
COCCn1nnnc1C(c1ccc(O)c(OC)c1)N1CCc2ccccc2C1 (stereo not given)	M1 ag 4 | M1 ag confirm inactive | M4 agonist ctr inactive
Nc1ncncc1-c1ccc([N+](=O)[O-])cc1	none (no result: M1 ag, FXIIa inh mix, FXIa mix inh, M1 antagonist, D1 mod)
CCOC(=O)c1ccc(NC(=O)CC2C(=O)N(c3ccccc3)C(=O)N2CCCOC)cc1 (stereo not given)	none (no result: M1 ag, FXIIa inh mix, FXIa mix inh, M1 antagonist, D1 mod)
CC1(C)CC(=O)c2cc(OCC(=O)NCCCN3CCN(c4ccc(F)cc4)CC3)ccc2O1	M1 ag 13, D1 mod -4.2 | M1 ag confirm inactive | M4 agonist ctr inactive
C=CCSC1=C(C#N)C(c2ccc(C(C)C)cc2)CC(=O)N1 (stereo not given)	none
Clc1c(CSc2nc3ccccc3o2)nc2ccccn12	M1 ag 21.1 | M1 ag confirm inactive | M4 agonist ctr inactive
CC(=O)N1CCc2cc(S(=O)(=O)CCC(=O)Nc3c(C)n(C)n(-c4ccccc4)c3=O)ccc21	M1 ag 8.6 | M1 ag confirm inconclusive | M4 agonist ctr inactive
CCCNC(=O)Cc1c(O)c2ccccc2[nH]c1=O	none (no result: M1 ag, FXIIa inh mix, FXIa mix inh, M1 antagonist, D1 mod)
O=c1c2ccccc2c(/C=N/n2cnnc2)c(O)n1-c1ccccc1	M1 ag 9 | M1 ag confirm 149 | M4 agonist ctr 123
C/C(Cn1nnc([N+](=O)[O-])n1)=N\NC(=O)c1ccc(Cl)c(Cl)c1	none (no result: M1 ag, FXIIa inh mix, FXIa mix inh, M1 antagonist, D1 mod)
CC(C)Cn1c(-c2ccco2)csc1=Nc1cccnc1	none (no result: M1 ag, FXIIa inh mix, FXIa mix inh, M1 antagonist, D1 mod)
COC(=O)CSc1nnc(CNC(=O)c2ccco2)n1-c1ccc(F)cc1	M1 ag 4.4 | M1 ag confirm inactive | M4 agonist ctr inconclusive
O=C(Nc1cccc(NC(=O)c2ccco2)c1)c1ccc2c(c1)OCO2	none
CCN(C(=O)c1cnc(N2CCN(c3ncccn3)CC2)c2ccccc12)c1cccc(Cl)c1	M1 ag 3.3, hDAT+cocaine 2.2! | M1 ag confirm inactive | M4 agonist ctr inconclusive
O=C(Nc1c(Cl)cc(Cl)cc1C(=O)NCCN1CCOCC1)c1ccc(Cl)cc1Cl	none (no result: M1 ag, FXIIa inh mix, FXIa mix inh, M1 antagonist, D1 mod)
Cn1c(N)c(C(=O)COC(=O)c2cccs2)c(=O)n(C)c1=O	none
O=c1c(Cc2ccc(Cl)cc2)c(O)ccn1Cc1ccccc1	none (no result: M1 ag, FXIIa inh mix, FXIa mix inh, M1 antagonist, D1 mod)
